# Screening results: PubChem, National Center for Advancing Translational Sciences (NCATS)
# In the library only some 17% were active in any assay of this set; here they are far more common.
# DT40 TDP1 no CPT = qHTS for Inhibitors of human tyrosyl-DNA phosphodiesterase 1 (TDP1): qHTS in cells in absence of CPT; DT40 Tdp1-/- hTDP1 cells, no CPT, ATP luminescence, 48 h; hit rate 15% among 420,000; AID 686978, 2013; Potency, µM (doses to about 46.2 µM), usual class: inhibitors; note: nearly all actives have a fitted effect of over 55% in size
#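 Compound effects on proliferation are scored in DT40 Tdp1-/-;hTDP1 cells in the absence of CPT. ATP levels (CellTiter-Glo luminescence) are recorded after a ≥48 hr, 37 °C incubation.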
# TDP1 cell CPT = growth inhibition of DT40 Tdp1-/-;hTDP1 cells with camptothecin (screen for TDP1 inhibitors); chicken DT40 Tdp1-/-;hTDP1 cells + 20 nM CPT, ATP luminescence, 48 h; Potency, µM (highest dose often 46.2 µM), usual class: inhibitors; hit rate 12% among 420,000; AID 686979; note: nearly all actives have a fitted effect of over 55% in size
#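 Chicken DT40 Tdp1-/- cells stably complemented with human TDP1 were seeded at 400 cells/well in medium containing 20 nM camptothecin, exposed to pin-transferred compounds, and grown at 37 °C for at least 48 hr. Viability was read as ATP luminescence.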
# HT1080 IDH1KD tx = kills HT-1080 cells with IDH1 knockdown; HT-1080 IDH1 knockdown viability, ATP luminescence, 48 h; AID 686971; Potency, µM (highest dose often 46.1 µM), most hits filed as cytotoxic; hit rate 2% among 360,000
#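 Viability of IDH1-knockdown HT-1080 fibrosarcoma cells was assessed by CellTiter-Glo after 48 h at 37 °C with titrated compound; concentration-effect curves were classified by fit quality and response size.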
# HT1080-NT tox = kills 2HG-producing HT-1080-NT fibrosarcoma cells. hit rate 1.6% among 360,000. HT-1080-NT fibrosarcoma viability, CellTiter-Glo ATP luminescence, 48 h. Potency, µM (highest dose often 46.1 µM), most hits filed as cytotoxic;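 note: NT is the 2HG producing partner of a matched IDH1 knockdown line; nearly all actives have a fitted effect of over 55% in size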
#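 Compounds were tested in concentration-response format on HT-1080-NT cells for 48 hours at 37 degrees C. Cell viability came from CellTiter-Glo luminescence; curves were classified by r2, response magnitude and activity.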
# HepG2 viability = kills HepG2 cells in TGF-b inhibitor counter-screen; hit rate 0.76% among 410,000; Potency, µM (highest dose often 46.1 µM), actives largely listed as cytotoxic; HepG2 CAGA-GFP viability, ATP luminescence, 18 h
#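 CellTiter-Glo luminescence gave cytotoxicity after 18 hours at 37 degrees C. The cells were HepG2 CAGA-GFP in 1% FBS DMEM, stimulated with 500 pg/mL TGF-beta after compound addition. %Activity was normalised to no-cell wells (complete cell-killing) and DMSO (no toxicity), and curves were fitted and classified.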
# TGFb SMAD3 inh = blocks TGF-b signaling | HepG2 CAGA-GFP TGF-b/SMAD3 reporter, GFP fluorescence, 18 h; TGF-beta stimulated, 500 pg/mL final | Potency, µM (series often up to 46.1 µM), most hits filed as inhibitors | hit rate 1.2% among 410,000 | AID 588855; note: nearly all actives have a fitted effect of over 65% in size
#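 HEPG2 CAGA-GFP cells (1000/well, DMEM with 1% FBS) were pre-incubated 2 h at 37 degrees C, given compound by pin tool, then stimulated with TGF-beta at 500 pg/mL final for 18 h before per-cell GFP fluorescence imaging.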
# Numbers stand for hits; 0 = inactive; ? = inconclusive; - = no result shown; [ ] = dose if it differs, or a comment. Calls come from the whole dose curve; as a rule, active = well fitted curve in the direction sought with a large enough effect; inconclusive = small, poorly fitted or top-dose-only effect, or another doubt; inactive = no such curve, though single readings can be large; an effect the other way counts as inactive or inconclusive.
SMILES,DT40 TDP1 no CPT,TDP1 cell CPT,HT1080 IDH1KD tx,HT1080-NT tox,HepG2 viability,TGFb SMAD3 inh
COc1ccc(CN2CCC3(CCC(CNC(=O)C4CCCO4)O3)CC2)c(C)c1C (configuration not stated),0,?,-,-,-,-
COc1ccc2c(c1)c(=O)c(S(=O)(=O)c1ccc(Cl)cc1)cn2Cc1cc(C)ccc1C,?,0,-,-,0,0
COc1ccc(N(CC(=O)NC2CC3CCC2C3)S(=O)(=O)c2ccccc2)cc1OC (configuration not stated),0,0,0,0,0,0
O=C(Nc1nc(-c2ccccn2)cs1)c1ncc(Cl)c(Cl)c1Cl,3.3µM,0,?,0,0,?
COc1ccccc1N1CCN(CC(=O)c2c[nH]c3ccccc23)CC1,10µM,?,0,0,0,0
CC(C)(C)CC(C)(C)NC(=O)CSCC(=O)Nc1ccc2ccccc2c1,?,18µM,0[9.24 µM],16µM,0,?
COc1ccccc1N(C)S(=O)(=O)c1ccc(Cl)c(C(=O)Nc2cccc(C)n2)c1,16µM,18µM,0,0,0,0
COc1ccc(C(=O)N[C@H](C(=O)OCCCOC(=O)[C@@H](NC(=O)c2ccc(OC)cc2)C(C)C)C(C)C)cc1,?,23µM,0,0,0,?
CN(C)CCCNc1nc2cc(-c3cnn(Cc4ccccc4)c3)sc2c(=O)n1C,?,?,23µM,9.2µM,0,0
CC1CCn2c(nc3cc(C(=O)NCc4ccccc4)ccc32)C1 (configuration not stated),0,0,-,-,0,?
Cc1ccc(C)n1-c1sc2c(c1C#N)CCC(C)C2 (configuration not stated),?,0,0,0,0,0
COc1ccccc1N(C)S(=O)(=O)c1ccc(Cl)c(C(=O)Nc2ccccc2N2CCOCC2)c1,1.5µM,3.7µM,0,0,0,0
Cn1cc(CC(=O)NCc2ccc(F)cc2)c2ccccc21,0,0,0,0,0,0
CCC(c1nc2ccccc2[nH]1)n1c(=O)c(-c2ccco2)nc2ccccc21 (configuration not stated),18.4µM,20.6µM,0,0,-,-
CC(C)c1ccc(OCc2cc(=O)n3c(-c4ccccc4)csc3n2)cc1,26µM,?,-,-,0,0
O=S(=O)(Nc1cccnc1Cl)c1ccc2c(c1)OCCO2,0,0,0,?,0,0
O=[N+]([O-])c1ccc(-c2csc(Nc3ccccc3)n2)cc1,13µM,?,0,0,-,-
COc1ccc(Cc2nnc(SCC(=O)N3CCN(c4ccccc4)CC3)o2)cc1,23µM,23µM,0,0,0,0
c1ccc(C[n+]2ccc3ccccc3c2)cc1,16.4µM,10.3µM,0,0,0,0
COc1ccc(C2CC(=O)Oc3c2c(=O)n(C)c2ccccc32)c(OC)c1OC (configuration not stated),0,?,0,0,0,0
CCCCCOc1ccc(C(=O)Nc2ccc(N3CCOCC3)cc2N2CCOCC2)cc1,0,0,0,0[9.24 µM],0,0
C=CC[C@H](CC(=O)N(CCO)Cc1ccccc1)C(=O)N[C@H](C)COC(=O)[C@@H](CC=C)Cc1ccc(F)cc1,20.6µM,?,0,0,0,?
CC1CCc2c(c3ccccc3n2C(=O)CCl)C1 (configuration not stated),?,?,0,0,0,0
CC(=O)Nc1ccc(Nc2cc(C)nc3ccccc23)cc1,0,0,0,0,0,0
O=C(NCC(=O)N1CCN(c2ccccc2O)CC1)c1ccco1,0,0,0,0,0,0
SMILES,DT40 TDP1 no CPT,TDP1 cell CPT,HT1080 IDH1KD tx,HT1080-NT tox,HepG2 viability,TGFb SMAD3 inh
Cc1ccc2nc(Nc3ccc(C)c(C)c3)c3nncn3c2c1,21µM,?,0,0,0,0
Cc1ccc(C(C)C)c(OCC(=O)Nc2ccc(N3CCOCC3)cc2N2CCOCC2)c1,18µM,23µM,0,0,0,0
COc1cccc(C(=O)NC(=S)Nc2ccc(N3CCCC3)cc2)c1,16µM,?,0[9.24 µM],0,0,0
CCN1CCC(C(=O)NC(c2ccc(F)cc2)c2ncccc2C)CC1 (configuration not stated),0,0,0,0,0,0
COc1ccc(OC)c(CCNC(=O)CCc2cn(C)c3ccccc23)c1,?,0,0,0,0,0
COc1ccc(/C=N/NC(=S)NCCc2ccccc2)cc1,25.9µM,18.4µM,0,0,0,?
C[C@H]1CN([C@@H](C)CO)C(=O)CCCn2nncc2CO[C@H]1CN(C)C(=O)C1CCCCC1,?,?,0,0,0,0
CN(C)c1ccc(/C=C2\C=Cc3ccccc32)cc1[N+](=O)[O-],?,?,-,-,0,0
N#CC1=C(N)Oc2cc(N)ccc2C1c1ccc(Cl)cc1 (configuration not stated),0,0,?,?,0,0
COc1ccccc1OCc1cc(C(=O)N2CC3C[C@@H]4CC2C[C@H](C3)C4)no1,13µM,12µM,0,0,0,0
Cc1ccc2oc(-c3ccc(C)c(NC(=O)/C=C/c4ccco4)c3)nc2c1,0,0,-,-,0,0
COc1ccc(-c2nnc3ccc(SC(C(C)=O)C(C)=O)nn23)cc1OC,?,18µM,0,0,0,0
Cc1ccc(S(=O)(=O)NCC(=O)NCC(=O)NCCc2ccc(Cl)cc2)cc1C,?,?,0,0,0,0
Cn1cc(Br)c(C(=O)NC2CCCCCC2)n1,0,0,0,0,0,0
CCc1ccc(CNC(=O)CCC(=O)N2Cc3cccc(OC)c3Oc3ncccc32)cc1,?,?,0,0,0,0
CN(C(=O)COc1cc(=O)n(C)c2ccccc12)c1ccc(Br)cc1,0,0,0,0,0,0
C#CCn1c(=NC(=O)c2cc(-c3cccs3)nc3ccccc23)sc2cc(S(N)(=O)=O)ccc21,?,?,25.9µM,?,0,0
CC(C)(C)c1ccc(C(=O)c2c[nH]c(C(=O)NCC3CCCO3)c2)cc1 (configuration not stated),15µM,?,0,0,0,0
COc1cccc(Cn2c(=O)c(-c3cc(F)cc(F)c3)nc3cnc(N4CCOCC4)nc32)c1,0,0,-,-,-,-
CC(C)c1cccc(C(C)C)c1NC(=O)CNCC(O)c1ccccc1 (configuration not stated),0,0,0,0,0,0
COc1ccc(-c2ccc(CN3C(C)C(=O)N(Cc4cn(CCC5OCCO5)nn4)CCS3(=O)=O)cc2)cc1OC (configuration not stated),11.6µM,18.4µM,0,0,0,0
O=C(CCC1CCCN(C(=O)C2=CCCCC2)C1)N1CCN(c2ccccn2)CC1 (configuration not stated),?,0,0,0,0,0
